In the library only some 1.8% were active in any assay of this set; here they are far more common.
TrxR1 substrate: rat thioredoxin reductase 1 substrate activity; 0.01% of 390,000 active; purified TrxR1 substrate turnover, NADPH consumption readout; AID 588456; Potency, µM (top dose mostly 114 µM), without a hit: top-dose activity change, negative = substrate turnover; also: % is scaled to controls: 0 for no effect and ±100 for the full control effect; nearly all actives have a fitted effect of over 50% in size
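Rat TrxR1, dispensed at 90 nM, was prereduced with 400 uM NADPH (final) for 5 min at ~22 deg C, then incubated with compound 15 min before 400 uM selenite. A first-read NADPH fluorescence drop versus no-compound background flagged substrates.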
Vif-A3F inh: Vif-A3F binding inhibition. 0.2% of 390,000 active. Potency, µM (highest dose often 46.1 µM), without a hit: at the highest dose activity, negative = active. HeLa A3F-eYFP + Vif (tagged APOBEC3F with the HIV-1 protein that degrades it), YFP fluorescence increase. AID 602313; also: % of control where 0% means no effect; nearly all actives have a fitted effect of over 65% in size
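HeLa cells stably expressing A3F-eYFP plus Vif, plated and incubated overnight at 37 deg C, then exposed to compounds overnight at 37 deg C. Blocked degradation read as raised yellow fluorescence (Ex 488/Em 500-530).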
TrxR1 inh: rat TrxR1 inhibition. AID 588453. recombinant rTrxR1, NADPH fluorescence consumption, selenite substrate. Potency, µM (highest dose often 114 µM), inactives show top-dose activity change, negative = inhibition, most hits filed as inhibitors. 1% of 390,000 active; also: % is scaled to controls: 0 for no effect and ±100 for the full control effect; nearly all actives have a fitted effect of over 65% in size
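Rat TrxR1 (90 nM in the dispensed reagent) was pre-reduced with 400 uM NADPH for 5 min at room temperature, then incubated with compound for 15 min. After 400 uM selenite was added, NADPH fluorescence (Ex 340/Em 450 nm) was followed for 8 min.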
Vif-A3G inh: inhibitors of Vif-APOBEC3G interaction. HeLa A3G-eYFP + Vif (tagged APOBEC3G with the HIV-1 protein that degrades it), YFP fluorescence, overnight. 0.076% of 410,000 active. Potency, µM (highest dose often 46.1 µM), for inactives: top-dose activity, negative = active, most hits filed as inhibitors. AID 602310. Q9HC16; also: % is scaled to controls: 0 for no effect and ±100 for the full control effect; nearly all actives have a fitted effect of over 60% in size
Target sequence (Q9HC16 whole entry, looked up): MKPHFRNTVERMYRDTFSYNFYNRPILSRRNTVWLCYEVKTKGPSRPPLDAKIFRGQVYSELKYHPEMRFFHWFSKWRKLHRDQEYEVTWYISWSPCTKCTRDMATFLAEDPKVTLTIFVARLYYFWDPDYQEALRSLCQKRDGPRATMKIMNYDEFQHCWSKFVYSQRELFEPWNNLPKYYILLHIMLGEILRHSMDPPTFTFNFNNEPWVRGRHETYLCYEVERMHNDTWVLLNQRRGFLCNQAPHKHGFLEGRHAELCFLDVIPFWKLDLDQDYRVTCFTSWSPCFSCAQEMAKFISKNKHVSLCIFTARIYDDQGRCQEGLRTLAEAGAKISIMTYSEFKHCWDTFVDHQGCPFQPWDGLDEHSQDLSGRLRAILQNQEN
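Read-out is eYFP fluorescence (Ex 488/Em 500-530) from Vif-expressing HeLa A3G-eYFP cells; more signal means A3G escaped Vif-mediated degradation. Cells plated overnight, compound pinned in, incubated overnight at 37 deg C.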
VDR inh: inhibitors of human vitamin D receptor. P11473. VDR-SRC2-3 peptide fluorescence polarization, 2 h. Potency, µM, for inactives: max response, negative = inhibition, hits mostly inhibitors. 0.93% of 400,000 active. AID 504847; also: % is scaled to controls: 0 for no effect and ±100 for the full control effect
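Measured by FP: displacement of SRC2-3 coactivator peptide from VDR by library compounds, following a two-hour ambient incubation.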
The depositor's hits bear a star; ! = not active in a repeat; [ ] = remark or other dose. Calls follow the shape of the dose curve; as a rule, active = well fitted curve in the direction sought with a large enough effect; inconclusive = small, poorly fitted or top-dose-only effect, or another doubt; inactive = no such curve, though single readings can be large; an effect the other way counts as inactive or inconclusive. Potency is read from the fitted curve at half-maximal effect.

`N#Cc1c([N+](=O)[O-])cc([N+](=O)[O-])cc1S(=O)(=O)Cc1ccccc1` gave TrxR1 substrate inconclusive, Vif-A3F inh 5%, TrxR1 inh 0.71µM*, Vif-A3G inh inconclusive and VDR inh 40µM*.
`COc1ccc(NS(=O)(=O)c2ccc(F)c(Cl)c2)cn1` gave TrxR1 substrate -3%, Vif-A3F inh -22%, TrxR1 inh 3%, Vif-A3G inh -5% and VDR inh 79µM*.
`O=c1o[nH]c(-c2ccccc2)c1-c1ccccc1` gave TrxR1 substrate 1%[11.4 µM], Vif-A3F inh 6%, TrxR1 inh 16%[11.4 µM], Vif-A3G inh -5% and VDR inh 2%.
`C[C@@H]1Cc2c(O)c(O)cc(O)c2C(=O)O1` gave TrxR1 substrate 7%, Vif-A3F inh -21%, TrxR1 inh inconclusive, Vif-A3G inh 4% and VDR inh 9%.
Cc1ccc(F)cc1-c1ccc(C(=O)N=C(N)N)o1 was read as VDR inh -1%.
For CCc1cc(C(=O)c2ccc(C)cc2)c(NC(=O)CCl)s1 the results were TrxR1 substrate -8%, Vif-A3F inh 1%, TrxR1 inh 32µM*, Vif-A3G inh -19% and VDR inh -40%.
Screening O=C(CCl)N=c1sccn1Cc1ccc(Cl)cc1Cl returned TrxR1 substrate 1%, Vif-A3F inh 1%, TrxR1 inh 32µM*, Vif-A3G inh -27% and VDR inh -9%.
Screening CC(C)C[C@H](NC(=O)[C@@H](Cc1c[nH]c2ccccc12)NC(=O)[C@H](Cc1ccc(O)cc1)NC(=O)[C@H](CO)NC(=O)[C@H](Cc1c[nH]c2ccccc12)NC(=O)[C@H](Cc1cnc[nH]1)NC(=O)[C@@H]1CCC(=O)N1)C(=O)N[C@@H](CCCN=C(N)N)C(=O)N1CCC[C@H]1C(=O)NCC(N)=O returned VDR inh 15%.
Screening CC(C)C1NC2(C(=O)c3ccccc3C2=O)C2C(=O)N(c3ccc(F)cc3)C(=O)C12 (centres undefined) returned TrxR1 substrate 5%, Vif-A3F inh -9%, TrxR1 inh 45µM*, Vif-A3G inh -8% and VDR inh -6%.
`Cc1ccc(CCNC(=O)C2CCC(=O)N(Cc3ccccc3F)C2)o1` (centres undefined) gave TrxR1 substrate 6%, Vif-A3F inh -2%, TrxR1 inh 56µM*, Vif-A3G inh 1% and VDR inh -17%.
Screening O=C(C(Br)=Cc1ccccc1)c1ccccc1 returned TrxR1 substrate -14%, Vif-A3F inh -14%, TrxR1 inh inconclusive, Vif-A3G inh inconclusive and VDR inh 22µM*.
CCOc1ccc(C(=O)CC(NCc2cccs2)C(=O)O)cc1 (centres undefined) was read as TrxR1 substrate -6%[57.1 µM], Vif-A3F inh 13%, TrxR1 inh inconclusive, Vif-A3G inh -20% and VDR inh 25µM*.
For COc1ccc(C(=O)c2sc3nc(C)cc(-c4cccs4)c3c2N)cc1OC the results were TrxR1 substrate -11%, Vif-A3F inh inconclusive, TrxR1 inh -10%, Vif-A3G inh inconclusive and VDR inh 4%.
`Cc1sc(NC(=O)c2ccco2)c(C(c2cccnc2)N2CCN(C)CC2)c1C` (centres undefined) gave TrxR1 substrate 12%[57.1 µM], Vif-A3F inh -4%, TrxR1 inh inconclusive, Vif-A3G inh 1% and VDR inh -6%.
For COc1ccc(C(=O)CCN2CCC(C)CC2)cc1 the results were TrxR1 substrate 0%, Vif-A3F inh 4%, TrxR1 inh 0.71µM*, Vif-A3G inh -5% and VDR inh 79µM*.
N=C1Sc2ccccc2C2=NCCCN12 was read as TrxR1 inh 84%.
Screening N#CC(=Cc1ccccn1)c1nc(-c2ccc(Cl)cc2)cs1 returned Vif-A3F inh inconclusive and Vif-A3G inh 5.6µM*.
O=C(CCN1CCC2CCC(C2)C1)c1ccccc1 (centres undefined) was read as TrxR1 substrate 3%[11.4 µM], Vif-A3F inh -7%, TrxR1 inh 0.71µM*, Vif-A3G inh 1% and VDR inh 71µM*.
Screening Cc1ccc(NC(=O)c2ccc(NCCCN3CCC(C)CC3)c([N+](=O)[O-])c2)cc1F returned TrxR1 substrate -1%[57.1 µM], Vif-A3F inh 10µM*, TrxR1 inh 16%[57.1 µM], Vif-A3G inh -26% and VDR inh -1%.
Screening O=C(NCc1ccco1)c1cc2cc(Br)ccc2o1 returned TrxR1 substrate -1%, Vif-A3F inh -7%, TrxR1 inh 8%, Vif-A3G inh 2% and VDR inh 89µM*.
`c1ccc(N=c2nc(-c3ccccc3)n(-c3ccccc3)s2)cc1` gave TrxR1 substrate -1%, TrxR1 inh -13%, Vif-A3G inh -11% and VDR inh -9%.
`CCOc1ccc(CNCc2c(C(=O)O)c(C)n(Cc3ccc(C)cc3)c2C)cc1` gave TrxR1 substrate 3%, Vif-A3F inh 5%, TrxR1 inh 3%, Vif-A3G inh 4% and VDR inh 19%.
Screening CCCCC1(CO)C(=O)N(c2ccccc2)N(c2ccccc2)C1=O returned TrxR1 substrate 1%, Vif-A3F inh -9%, TrxR1 inh 7%, Vif-A3G inh 0% and VDR inh -18%.
For COc1ccc(C2CC(=O)N3CN(c4ccc(C)c(Cl)c4)CSC3=C2C#N)cc1 (centres undefined) the results were TrxR1 substrate 4%[57.1 µM], Vif-A3F inh 0%, TrxR1 inh inconclusive, Vif-A3G inh 2% and VDR inh 32µM*.
For CC(=O)Nc1ccc2c(c1)C(C)(C)C(C)N2C (centres undefined) the results were TrxR1 substrate -8%, Vif-A3F inh 1%, TrxR1 inh -7%, Vif-A3G inh 1% and VDR inh 45µM*.
`CC(=NNC(=S)Nc1ccc(C)cc1)c1ccccn1` gave TrxR1 substrate -11%, Vif-A3F inh 14%, TrxR1 inh inconclusive, Vif-A3G inh -17% and VDR inh -26%.
Screening Nc1cc(S(=O)(=O)Nc2cc(Cl)ccc2Cl)ccc1N1CCOCC1 returned TrxR1 substrate -4%, Vif-A3F inh 0%, TrxR1 inh -9%, Vif-A3G inh -4% and VDR inh 35µM*.
`COc1cccc(S(=O)(=O)N2CCN(c3nc(-c4cccs4)nc4ccccc34)CC2)c1` gave TrxR1 substrate -3%, TrxR1 inh -19% and VDR inh 17%.
For Cc1ccc(CCNC(=O)c2cc3n(n2)CCCN(Cc2ccc(C)cc2)C3=O)cc1 the results were TrxR1 substrate -3%[57.1 µM], Vif-A3F inh 1%, TrxR1 inh 3%[57.1 µM], Vif-A3G inh 3% and VDR inh 11%.
Cc1ccc(N=C2NC(=O)/C(=C/c3cccn3C)S2)cc1 was read as TrxR1 substrate -4%, Vif-A3F inh inconclusive, TrxR1 inh 17%, Vif-A3G inh 5µM* and VDR inh -18%.
For O=C(Nc1ccc(Cl)cc1)Nc1ccccc1Sc1ncc([N+](=O)[O-])s1 the results were TrxR1 substrate 0%, Vif-A3F inh 2%, TrxR1 inh inconclusive, Vif-A3G inh inconclusive and VDR inh 10µM*.
